Results filed as inconclusive are left out. A number with no mark means an inactive call. The source made the active and inactive calls. Calls come from the whole dose curve; as a rule, active = well fitted cell-killing curve with a large enough effect; inconclusive = small, poorly fitted or top-dose-only effect; inactive = no such curve, though single readings can be large or run the other way.
Experiment: qHTS of pediatric cancer cell lines to identify multiple opportunities for drug repurposing: Primary screen for Rh41 cells (AID 1347108); note: nearly all actives have a fitted effect of over 70% in size;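 for activity change, negative = cytotoxic: luminescence drop marks cytotoxic hits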
Conditions: Rh41 rhabdomyosarcoma viability, CellTiter-Glo luminescence, 48 h; series mostly up to 46 µM; activity change, negative = cytotoxic: at the top concentration
In short: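 Primary screen of approved and investigational compounds on cells in growth media at 37 degrees C, 5% CO2. MIPE set at 11-point and NPC set at 8-point dilutions; viability scored by ATP-based luminescence at 48 hours.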
In the case of `Cc1cccc(N(C)C(=S)Oc2ccc3c(c2)C2CCC3C2)c1` (stereo not drawn), the “activity change, negative = cytotoxic” value is reported as -12.4%. With `CC[C@@]1(O)C(=O)OCc2c1cc1n(c2=O)Cc2c-1nc1ccccc1c2/C=N/OC(C)(C)C` the Potency was 0.944 µM (active). In the case of `Cc1ccc(C(=O)Oc2ccc(C(O)CNC(C)(C)C)cc2OC(=O)c2ccc(C)cc2)cc1` (stereo not drawn), the “activity change, negative = cytotoxic” value is reported as -9.28%. With `C=CCNc1nc(NCC=C)nc(N2CCN(C(c3ccc(F)cc3)c3ccc(F)cc3)CC2)n1` the “activity change, negative = cytotoxic” value was -2.1%. For `CO[C@@H]1[C@@H](OC)[C@H](C)[C@@](O)(CC(=O)O)O[C@H]1[C@H](C)[C@H]1O[C@@]2(CC[C@@](C)([C@H]3CC[C@@](C)([C@@H]4O[C@@H]([C@H]5O[C@](C)(O)[C@H](C)C[C@@H]5C)C[C@@H]4OC4C[C@H](OC)[C@@H](OC)[C@H](C)O4)O3)O2)C[C@H](O)[C@H]1C` (stereo partly drawn), the Potency was 4.22 µM (active). In the case of `Cc1cccc(OCC(O)CNC(C)(C)C)c1C` (stereo not drawn), the “activity change, negative = cytotoxic” value is reported as 6.45%. For `CCCCN(CCCC)C(C(N)=O)c1ccc(OC)cc1` (stereo not drawn), the “activity change, negative = cytotoxic” value was 15.4%. In the case of `COc1c(C)c2c(c(O)c1C/C=C(\C)CCC(=O)OCCN1CCOCC1)C(=O)OC2`, the “activity change, negative = cytotoxic” value is reported as -26.7%. In the case of `C[N+]1(CC2COC(c3ccccc3)(c3ccccc3)O2)CCCCC1` (stereo not drawn), the “activity change, negative = cytotoxic” value is reported as 4.64% [at 16.1 µM]. In the case of `C/C(=C(/OCCOc1ccc(Cl)cc1)c1ccc(Cl)cc1Cl)n1ccnc1`, the “activity change, negative = cytotoxic” value is reported as 1.14%. In the case of `COc1ccc([C@@H]2Sc3ccccc3NC(=O)[C@@H]2O)cc1`, the “activity change, negative = cytotoxic” value is reported as 25.4%. In the case of `CC(C)C[C@@H]1[C@H](c2ccccc2)OC(=O)N1CCCN1CCCCCC1`, the “activity change, negative = cytotoxic” value is reported as -4.88%. With `CC1CC(=O)NN=C1c1ccc(NCC(C)(C)NCC(O)COc2cc(Cl)ccc2C#N)cc1` (stereo not drawn) the “activity change, negative = cytotoxic” value was 2.11%. For `Cc1ccc(Cl)c(OCC(O)CNC(C)(C)C)c1` (stereo not drawn), the “activity change, negative = cytotoxic” value was 14.3%. With `Cc1ccc(CCn2c3c(c4cc(Cl)ccc42)CN(C)CC3)cn1` the “activity change, negative = cytotoxic” value was 5.95%. With `c1ccc(C(O[C@H]2CCCN(CCc3ccc4c(c3)OCO4)C2)c2ccccc2)cc1` the “activity change, negative = cytotoxic” value was 17.2%. With `CC(=O)O[C@@H]1C(=O)O[C@@H]2[C@H]1OC(=O)[C@@H]2OC(C)=O` the “activity change, negative = cytotoxic” value was 25.7%. For `CC(C)C(=O)OCc1cccc(OC(=O)[C@@H]2N3C(=O)[C@@H](NC(=O)Cc4ccccc4)[C@H]3SC2(C)C)c1`, the “activity change, negative = cytotoxic” value was 22.4%. In the case of `CC(=O)[C@H]1CC[C@H]2[C@@H]3C=CC4=CC(=O)CC[C@@]4(C)[C@@H]3CC[C@]12C`, the “activity change, negative = cytotoxic” value is reported as 0.972%. For `CCCN(CCC)C(=O)C(CCC(=O)OCCCN1CCN(CCOC(=O)Cc2c(C)n(C(=O)c3ccc(Cl)cc3)c3ccc(OC)cc23)CC1)NC(=O)c1ccccc1` (stereo not drawn), the “activity change, negative = cytotoxic” value was 2.83%. For `O=C(CCC1CCN(Cc2ccccc2)CC1)c1ccc2c(c1)NCCCC2`, the “activity change, negative = cytotoxic” value was 9.12%. In the case of `CCOC(=O)Cn1cccc1-c1nc(-c2ccc(OC)cc2)c(-c2ccc(OC)cc2)s1`, the “activity change, negative = cytotoxic” value is reported as 15.8%. In the case of `CN1CCC(Nc2ncc3ncnc(Nc4ccc(F)c(Cl)c4)c3n2)CC1`, the “activity change, negative = cytotoxic” value is reported as 7.12%.
Potency is the fitted concentration of half-maximal effect.
